In PubChem BioAssay AID1159580 (chemical genetic matrix, 2015):
Several values for one entry are separate records, joined by “and”; a condition that tells them apart may be missing. Equal entries are not always repeated. The campaign covered roughly 5,500 compounds. About 2,000 (36%) were called active. Not shown: some 18% with an inconclusive outcome. Cut-off read from the data, not from the text of the source: active = normalized growth mostly below about 0.91 (no sharp cut-off); inconclusive = no clear call, values can overlap the other calls; inactive = mostly above about 0.92. This is one part of the list.

Test: chemical genetic growth profiling, strain panel (AID 1159580);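 note: tested at 20 µM; growth read once vehicle control cultures reached saturation at 30 °C; 1 = growth at the plate median or of vehicle wells; lower values mean less growth of the strain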
Details: growth OD

Measured: normalized growth

ClC1=C(Cl)C2(Cl)C3C4CC(C5OC45)C3C1(Cl)C2(Cl)Cl (configuration not stated)
inactive: S. cerevisiae deletion strains, locus YAL013W, strain DEP1, stronger effect = lower value 0.992 | S. cerevisiae deletion strains, locus YBR021W, strain FUR4, stronger effect = lower value 0.948 and 0.959 | S. cerevisiae deletion strains, locus YBR229C, strain ROT2, stronger effect = lower value 0.997 and 1 | S. cerevisiae deletion strains, locus YCL029C, strain bik1, stronger effect = lower value 0.967 and 1.02 | S. cerevisiae deletion strains, locus YDL035C, strain GPR1, stronger effect = lower value 0.981 and 0.974 | S. cerevisiae deletion strains, locus YDL074C, strain BRE1, stronger effect = lower value 1.03 | S. cerevisiae deletion strains, locus YDL101C, strain DUN1, stronger effect = lower value 0.993 and 1 | S. cerevisiae deletion strains, locus YDL134C, strain PPH21, stronger effect = lower value 0.998 and 0.988 | S. cerevisiae deletion strains, locus YDL185W, strain tfp1, stronger effect = lower value 0.996 and 1.03 | S. cerevisiae deletion strains, locus YDL192W, strain arf1, stronger effect = lower value 0.986 and 1.01 | S. cerevisiae deletion strains, locus YDR101C, strain arx1, stronger effect = lower value 0.973 and 1.01 | S. cerevisiae deletion strains, locus YDR150W, strain NUM1, stronger effect = lower value 1 and 0.976 | S. cerevisiae deletion strains, locus YDR162C, strain NBP2, stronger effect = lower value 0.999 and 0.969 | S. cerevisiae deletion strains, locus YDR318W, strain mcm21, stronger effect = lower value 0.983 and 1.01 | S. cerevisiae deletion strains, locus YDR388W, stronger effect = lower value 0.97 and 1.01 | S. cerevisiae deletion strains, locus YDR502C, strain sam2, stronger effect = lower value 0.983 and 1 | S. cerevisiae deletion strains, locus YEL061C, strain CIN8, stronger effect = lower value 1 | S. cerevisiae deletion strains, locus YER110C, stronger effect = lower value 0.971 and 1.02 | S. cerevisiae deletion strains, locus YER155C, strain BEM2, stronger effect = lower value 0.982 and 1.01 | S. cerevisiae deletion strains, locus YER167W, strain BCK2, stronger effect = lower value 0.976 and 0.99 | S. cerevisiae deletion strains, locus YGL078C, strain dbp3, stronger effect = lower value 0.978 and 1.01 | S. cerevisiae deletion strains, locus YGL086W, strain mad1, stronger effect = lower value 0.983 and 1.01 | S. cerevisiae deletion strains, locus YGL248W, strain PDE1, stronger effect = lower value 1 and 1.01 | S. cerevisiae deletion strains, locus YGR078C, strain PAC10, stronger effect = lower value 1 and 1.01 | S. cerevisiae deletion strains, locus YGR135W, strain pre9, stronger effect = lower value 0.988 and 0.995 | S. cerevisiae deletion strains, locus YGR229C, strain SMI1, stronger effect = lower value 0.971 | S. cerevisiae deletion strains, locus YGR252W, strain gcn5, stronger effect = lower value 0.968 and 0.972 | S. cerevisiae deletion strains, locus YHR030C, strain SLT2, stronger effect = lower value 0.99 and 1.04 and 1.01 | S. cerevisiae deletion strains, locus YHR079C, strain IRE1 (second series), stronger effect = lower value 0.971 and 1.01 | S. cerevisiae deletion strains, locus YHR079C, strain IRE1, stronger effect = lower value 1.01 | S. cerevisiae deletion strains, locus YHR094C, strain hxt1, stronger effect = lower value 0.974 and 1.01 | S. cerevisiae deletion strains, locus YHR129C, strain ARP1, stronger effect = lower value 0.998 and 1.02 | S. cerevisiae deletion strains, locus YHR200W, strain rpn10, stronger effect = lower value 0.978 and 1.02 | S. cerevisiae deletion strains, locus YIL066C, strain RNR3, stronger effect = lower value 1 and 0.968 | S. cerevisiae deletion strains, locus YIL073C, strain SPO22, stronger effect = lower value 0.919 and 1.08 | S. cerevisiae deletion strains, locus YIL125W, strain kgd1, stronger effect = lower value 0.985 and 1.01 | S. cerevisiae deletion strains, locus YIR030C, strain dcg1, stronger effect = lower value 0.979 and 1.02 | S. cerevisiae deletion strains, locus YJL095W, strain BCK1, stronger effect = lower value 1.02 and 1.05 and 1.06 | S. cerevisiae deletion strains, locus YJL134W, strain LCB3, stronger effect = lower value 0.982 and 1.01 | S. cerevisiae deletion strains, locus YJL168C, strain set2, stronger effect = lower value 0.98 and 1.01 | S. cerevisiae deletion strains, locus YJL187C, strain SWE1 (second series), stronger effect = lower value 0.991 and 1.02 | S. cerevisiae deletion strains, locus YJR043C, strain POL32, stronger effect = lower value 0.975 and 0.987 | S. cerevisiae deletion strains, locus YJR066W, strain TOR1, stronger effect = lower value 0.962 | S. cerevisiae deletion strains, locus YJR075W, strain HOC1, stronger effect = lower value 1 and 1.03 | S. cerevisiae deletion strains, locus YKL009W, strain mrt4, stronger effect = lower value 0.988 and 1.01 | S. cerevisiae deletion strains, locus YKL068W, stronger effect = lower value 0.986 and 1 | S. cerevisiae deletion strains, locus YKL085W, strain MDH1 (second series), stronger effect = lower value 0.983 and 0.995 | S. cerevisiae deletion strains, locus YKL085W, strain MDH1, stronger effect = lower value 0.983 and 0.995 | S. cerevisiae deletion strains, locus YKL190W, strain CNB1, stronger effect = lower value 1 and 0.986 | S. cerevisiae deletion strains, locus YKR001C, strain vps1, stronger effect = lower value 0.98 and 1.02 | S. cerevisiae deletion strains, locus YLR039C, strain RIC1, stronger effect = lower value 0.975 and 1.15 | S. cerevisiae deletion strains, locus YLR058C, strain SHM2, stronger effect = lower value 0.984 and 1.02 | S. cerevisiae deletion strains, locus YLR102C, strain apc9, stronger effect = lower value 0.984 and 1.01 | S. cerevisiae deletion strains, locus YLR113W, strain HOG1, stronger effect = lower value 0.937 | S. cerevisiae deletion strains, locus YLR262C, strain YPT6, stronger effect = lower value 0.953 and 1.24 | S. cerevisiae deletion strains, locus YLR268W, strain sec22, stronger effect = lower value 0.977 and 1.02 | S. cerevisiae deletion strains, locus YLR330W, strain CHS5, stronger effect = lower value 0.996 and 1.01 | S. cerevisiae deletion strains, locus YLR342W, strain FKS1 (second series), stronger effect = lower value 0.984 and 0.998 | S. cerevisiae deletion strains, locus YLR371W, strain rom2, stronger effect = lower value 0.97 and 1.02 | S. cerevisiae deletion strains, locus YLR418C, strain cdc73, stronger effect = lower value 0.964 and 0.976 | S. cerevisiae deletion strains, locus YML016C, strain PPZ1, stronger effect = lower value 0.996 and 1 | S. cerevisiae deletion strains, locus YML032C, strain rad52, stronger effect = lower value 0.967 and 0.998 | S. cerevisiae deletion strains, locus YML124C, strain tub3, stronger effect = lower value 0.973 and 1.01 | S. cerevisiae deletion strains, locus YMR078C, strain ctf18, stronger effect = lower value 0.973 and 1.01 | S. cerevisiae deletion strains, locus YMR223W, strain ubp8, stronger effect = lower value 0.975 and 1.01 | S. cerevisiae deletion strains, locus YMR263W, strain SAP30, stronger effect = lower value 1.01 | S. cerevisiae deletion strains, locus YMR307W, strain GAS1, stronger effect = lower value 0.909 and 0.97 | S. cerevisiae deletion strains, locus YNL067W, strain RPL9B, stronger effect = lower value 0.999 and 1.04 | S. cerevisiae deletion strains, locus YNL128W, strain TEP1, stronger effect = lower value 0.994 and 1.02 | S. cerevisiae deletion strains, locus YNL153C, strain GIM3, stronger effect = lower value 0.999 and 1.03 | S. cerevisiae deletion strains, locus YNL183C, strain NPR1, stronger effect = lower value 0.948 | S. cerevisiae deletion strains, locus YNL233W, strain BNI4, stronger effect = lower value 0.994 and 1.06 | S. cerevisiae deletion strains, locus YNL250W, strain rad50, stronger effect = lower value 0.965 and 1 | S. cerevisiae deletion strains, locus YNL271C, strain bni1, stronger effect = lower value 0.975 and 1.01 | S. cerevisiae deletion strains, locus YNL298W, strain CLA4, stronger effect = lower value 0.97 and 1.01 | S. cerevisiae deletion strains, locus YNL307C, strain MCK1, stronger effect = lower value 0.947 and 1.02 | S. cerevisiae deletion strains, locus YNL322C, strain KRE1, stronger effect = lower value 0.998 | S. cerevisiae deletion strains, locus YNR052C, strain pop2, stronger effect = lower value 0.965 and 1.01 | S. cerevisiae deletion strains, locus YOL006C, strain TOP1, stronger effect = lower value 1.01 | S. cerevisiae deletion strains, locus YOL012C, strain htz1 0.925 and 0.987 | S. cerevisiae deletion strains, locus YOL147C, strain pex11, stronger effect = lower value 0.966 and 1.02 | S. cerevisiae deletion strains, locus YOR061W, strain CKA2, stronger effect = lower value 0.998 and 1 | S. cerevisiae deletion strains, locus YOR069W, strain VPS5, stronger effect = lower value 0.995 and 1.01 | S. cerevisiae deletion strains, locus YOR136W, strain idh2, stronger effect = lower value 0.974 and 1.02 | S. cerevisiae deletion strains, locus YOR144C, strain elg1, stronger effect = lower value 0.97 and 1 | S. cerevisiae deletion strains, locus YOR184W, strain ser1, stronger effect = lower value 0.967 and 1.01 | S. cerevisiae deletion strains, locus YOR231W, strain MKK1, stronger effect = lower value 1.04 | S. cerevisiae deletion strains, locus YOR316C, strain cot1, stronger effect = lower value 0.976 and 1.01 | S. cerevisiae deletion strains, locus YPL055C, strain LGE1, stronger effect = lower value 0.999 | S. cerevisiae deletion strains, locus YPL241C, strain CIN2, stronger effect = lower value 0.999 and 1.01 | S. cerevisiae deletion strains, locus YPL256C, strain CLN2, stronger effect = lower value 1.04 | S. cerevisiae deletion strains, locus YPR119W, strain clb2, stronger effect = lower value 0.974 and 1.01 | S. cerevisiae deletion strains, locus YPR141C, strain kar3, stronger effect = lower value 0.969 and 1.01 | S. cerevisiae deletion strains, locus YPR163C, strain tif3, stronger effect = lower value 0.961 and 1.01 | S. cerevisiae deletion strains, locus YPR167C, strain met16, stronger effect = lower value 0.983 and 1.01 | S. cerevisiae deletion strains, strain wtn01, stronger effect = lower value 0.971 and 1.03 | S. cerevisiae strains, strain wild type, stronger effect = lower value 0.994 and 1.01
